For some of these results: Potency and affinity values are given separately.
Tests used:
Design in all cases: scale not given: direction of the effect not stated beside the values
[1] = molecular target: Protein translocase subunit SecA (Escherichia coli (strain K12)) (UniProt P10408); experiment: Assay to Identify E. coli SecA ATPase Inhibitors; type: functional; details: 30 µM
[2] = molecular target: T1, Ubiquitin-activating enzyme e1, putative (Leishmania donovani (strain BPK282A1)) (UniProt E9BSI1); experiment: Leishmania donovani Ubiquitin Activating Enzyme (LdE1); type: functional; details: 30 µM
T1 sequence (whole entry): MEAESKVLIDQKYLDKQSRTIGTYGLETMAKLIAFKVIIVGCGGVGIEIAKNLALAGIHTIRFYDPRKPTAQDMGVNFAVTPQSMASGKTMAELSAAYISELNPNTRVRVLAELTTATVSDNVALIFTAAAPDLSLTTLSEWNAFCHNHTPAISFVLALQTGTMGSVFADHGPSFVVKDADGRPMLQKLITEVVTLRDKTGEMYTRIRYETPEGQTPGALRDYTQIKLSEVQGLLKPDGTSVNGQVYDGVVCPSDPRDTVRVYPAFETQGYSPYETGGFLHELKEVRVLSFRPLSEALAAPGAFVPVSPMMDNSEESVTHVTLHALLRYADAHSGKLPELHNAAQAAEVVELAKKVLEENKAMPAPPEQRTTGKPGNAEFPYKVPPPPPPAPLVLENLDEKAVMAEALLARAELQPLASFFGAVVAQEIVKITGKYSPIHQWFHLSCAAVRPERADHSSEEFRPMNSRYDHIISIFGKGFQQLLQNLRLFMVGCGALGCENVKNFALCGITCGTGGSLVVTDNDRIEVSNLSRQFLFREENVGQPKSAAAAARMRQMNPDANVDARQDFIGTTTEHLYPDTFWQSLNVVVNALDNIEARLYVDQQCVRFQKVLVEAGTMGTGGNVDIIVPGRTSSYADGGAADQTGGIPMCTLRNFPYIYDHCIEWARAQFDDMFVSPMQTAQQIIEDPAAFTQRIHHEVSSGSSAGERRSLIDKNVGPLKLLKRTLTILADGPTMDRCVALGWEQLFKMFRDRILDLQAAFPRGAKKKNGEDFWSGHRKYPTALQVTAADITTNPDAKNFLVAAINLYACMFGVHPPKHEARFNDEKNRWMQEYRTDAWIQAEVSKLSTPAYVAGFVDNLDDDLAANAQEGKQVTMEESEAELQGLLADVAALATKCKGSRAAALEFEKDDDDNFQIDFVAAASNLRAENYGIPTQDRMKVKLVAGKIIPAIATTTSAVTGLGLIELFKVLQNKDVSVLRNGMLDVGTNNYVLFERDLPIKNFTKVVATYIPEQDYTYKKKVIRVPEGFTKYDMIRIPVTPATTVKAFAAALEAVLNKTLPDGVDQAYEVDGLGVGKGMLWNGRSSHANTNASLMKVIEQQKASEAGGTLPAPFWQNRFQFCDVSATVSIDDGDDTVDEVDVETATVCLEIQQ

[3] = molecular target: Sialic acid-binding Ig-like lectin 9 (Homo sapiens) (UniProt Q9Y336); experiment: Hs-Siglec9 ALPHAscreen SOP 20170721; details: 10 µM
[4] = tested on: Trypanosoma cruzi; experiment: Trypanosoma cruzi phosphomannomutase and mannose-1-phosphate guanylyltransferase assay; type: functional; details: 10 µM
[5] = molecular target: T2, Arginase-2, mitochondrial (Homo sapiens) (UniProt P78540); experiment: in vitro enzyme assay to detect the production of urea directly proportional to the activity of Arginase II; type: functional; details: 33.3 µM; further: in the data most compounds retested in dose-response had high values
T2 sequence (whole entry): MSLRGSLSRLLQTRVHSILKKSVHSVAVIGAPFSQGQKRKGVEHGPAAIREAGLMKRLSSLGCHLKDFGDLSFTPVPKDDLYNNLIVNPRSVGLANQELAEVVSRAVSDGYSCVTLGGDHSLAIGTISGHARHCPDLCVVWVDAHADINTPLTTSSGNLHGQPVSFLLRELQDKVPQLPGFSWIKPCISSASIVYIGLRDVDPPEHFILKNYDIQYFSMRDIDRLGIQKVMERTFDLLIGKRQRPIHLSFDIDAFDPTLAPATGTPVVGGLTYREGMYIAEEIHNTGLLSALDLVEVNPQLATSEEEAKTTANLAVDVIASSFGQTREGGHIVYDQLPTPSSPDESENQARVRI

[6] = molecular target: T3, Proteasome subunit beta (Trypanosoma cruzi) (UniProt O96673); experiment: Trypanosoma cruzi proteasome chymotrypsin-like activity (TcProtChymo) assay.; further: in the data most compounds retested in dose-response had high values; type: functional; details: 9.37 µM
T3 sequence (whole entry): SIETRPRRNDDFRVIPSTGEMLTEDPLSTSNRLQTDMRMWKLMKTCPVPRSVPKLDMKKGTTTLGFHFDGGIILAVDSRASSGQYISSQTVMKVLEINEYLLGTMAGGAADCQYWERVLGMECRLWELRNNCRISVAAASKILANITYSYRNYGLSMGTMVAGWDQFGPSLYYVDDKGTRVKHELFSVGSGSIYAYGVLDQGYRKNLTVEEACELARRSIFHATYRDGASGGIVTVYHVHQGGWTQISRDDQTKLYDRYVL

[7] = species: Homo sapiens; experiment: To identify inhibition of the IFN signalling (Jak-Stat) pathway via expression of an eGFP reporter gene under the control of an IFN-stimulated response element (ISRE) containing MxA promoter.; type: functional; details: 30 µM
[8] = molecular target: T4, Tyrosyl-tRNA synthetase, putative (Trypanosoma cruzi (strain CL Brener)) (UniProt Q4DSP6); experiment: Trypanosoma cruzi tyrosyl tRNA synthetase (TcYRS) _High Tyrosine SOP; type: functional; details: 30 µM; further: in the data most compounds retested in dose-response had high values
T4 sequence (whole entry): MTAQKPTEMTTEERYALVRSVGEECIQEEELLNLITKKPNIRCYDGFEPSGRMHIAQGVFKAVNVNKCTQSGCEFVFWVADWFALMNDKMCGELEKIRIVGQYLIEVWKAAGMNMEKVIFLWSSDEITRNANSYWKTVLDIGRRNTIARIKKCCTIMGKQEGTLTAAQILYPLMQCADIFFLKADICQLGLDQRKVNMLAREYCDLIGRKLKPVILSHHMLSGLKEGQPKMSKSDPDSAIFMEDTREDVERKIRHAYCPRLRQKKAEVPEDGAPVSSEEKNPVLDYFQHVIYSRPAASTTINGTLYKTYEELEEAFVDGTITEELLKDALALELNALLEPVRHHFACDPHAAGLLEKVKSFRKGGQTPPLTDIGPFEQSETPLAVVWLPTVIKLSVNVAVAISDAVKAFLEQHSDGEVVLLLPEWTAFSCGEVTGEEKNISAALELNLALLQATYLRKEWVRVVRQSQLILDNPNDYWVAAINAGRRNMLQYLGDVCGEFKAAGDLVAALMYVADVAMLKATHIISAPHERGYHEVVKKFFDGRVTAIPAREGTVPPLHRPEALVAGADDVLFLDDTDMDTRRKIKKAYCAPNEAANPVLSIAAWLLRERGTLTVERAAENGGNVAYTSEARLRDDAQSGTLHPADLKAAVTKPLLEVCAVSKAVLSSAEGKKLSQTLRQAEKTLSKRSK

[9] = molecular target: T4, Tyrosyl-tRNA synthetase, putative (Trypanosoma cruzi (strain CL Brener)); experiment: Trypanosoma cruzi tyrosyl tRNA synthetase (TcYRS) SOP; type: functional; details: 30 µM
[10] = molecular target: Chromo domain-containing protein 1 (Saccharomyces cerevisiae (strain ATCC 204508 / S288c) (Baker's yeast)) (UniProt P32657); experiment: ScCHD-1 Enzyme Inhibition Assay; type: functional; details: 30 µM; further: in the data most compounds retested in dose-response had high values
Sequence of Chromo domain-containing protein 1 (Saccharomyces cerevisiae (strain ATCC 204508 / S288c) (Baker's yeast)) (P32657 whole entry, the tested form may be a part): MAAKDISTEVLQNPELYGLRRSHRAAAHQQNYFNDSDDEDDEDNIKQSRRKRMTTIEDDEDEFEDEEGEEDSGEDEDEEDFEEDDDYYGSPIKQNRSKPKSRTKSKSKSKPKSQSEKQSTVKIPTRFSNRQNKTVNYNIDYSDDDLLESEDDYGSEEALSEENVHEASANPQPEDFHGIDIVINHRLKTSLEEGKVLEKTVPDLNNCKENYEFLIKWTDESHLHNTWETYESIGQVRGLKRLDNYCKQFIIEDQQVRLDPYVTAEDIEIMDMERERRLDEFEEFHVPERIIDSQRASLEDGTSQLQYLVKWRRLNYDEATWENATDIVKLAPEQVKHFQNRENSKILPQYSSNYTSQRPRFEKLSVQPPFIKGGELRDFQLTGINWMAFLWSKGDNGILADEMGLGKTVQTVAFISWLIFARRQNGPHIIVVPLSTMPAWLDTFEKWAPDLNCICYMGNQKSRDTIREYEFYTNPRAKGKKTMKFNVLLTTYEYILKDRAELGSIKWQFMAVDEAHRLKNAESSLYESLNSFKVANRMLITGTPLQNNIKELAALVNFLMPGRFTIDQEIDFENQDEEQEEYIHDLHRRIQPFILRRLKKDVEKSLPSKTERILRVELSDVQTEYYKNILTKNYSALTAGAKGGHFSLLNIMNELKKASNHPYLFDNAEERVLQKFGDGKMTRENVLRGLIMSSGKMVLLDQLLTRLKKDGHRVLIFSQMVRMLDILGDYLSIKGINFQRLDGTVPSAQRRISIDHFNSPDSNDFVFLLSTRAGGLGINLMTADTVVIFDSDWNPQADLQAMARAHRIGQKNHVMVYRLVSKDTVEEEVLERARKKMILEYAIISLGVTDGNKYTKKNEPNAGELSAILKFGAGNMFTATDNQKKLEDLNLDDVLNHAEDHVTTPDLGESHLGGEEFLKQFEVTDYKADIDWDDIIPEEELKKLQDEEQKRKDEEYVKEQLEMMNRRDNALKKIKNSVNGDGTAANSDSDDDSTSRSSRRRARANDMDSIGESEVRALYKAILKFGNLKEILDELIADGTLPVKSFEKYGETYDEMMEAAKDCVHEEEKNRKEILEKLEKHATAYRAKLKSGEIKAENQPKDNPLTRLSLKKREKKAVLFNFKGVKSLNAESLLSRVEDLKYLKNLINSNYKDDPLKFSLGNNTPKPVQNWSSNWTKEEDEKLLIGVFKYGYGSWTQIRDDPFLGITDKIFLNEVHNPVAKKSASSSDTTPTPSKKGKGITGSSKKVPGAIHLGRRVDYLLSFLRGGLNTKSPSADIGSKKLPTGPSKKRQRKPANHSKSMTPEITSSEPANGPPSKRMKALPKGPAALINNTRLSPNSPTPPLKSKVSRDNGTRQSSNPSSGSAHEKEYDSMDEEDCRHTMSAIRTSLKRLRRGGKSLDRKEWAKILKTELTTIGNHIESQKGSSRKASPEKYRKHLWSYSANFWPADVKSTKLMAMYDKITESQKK

Sequence of Protein translocase subunit SecA (Escherichia coli (strain K12)) (P10408 whole entry): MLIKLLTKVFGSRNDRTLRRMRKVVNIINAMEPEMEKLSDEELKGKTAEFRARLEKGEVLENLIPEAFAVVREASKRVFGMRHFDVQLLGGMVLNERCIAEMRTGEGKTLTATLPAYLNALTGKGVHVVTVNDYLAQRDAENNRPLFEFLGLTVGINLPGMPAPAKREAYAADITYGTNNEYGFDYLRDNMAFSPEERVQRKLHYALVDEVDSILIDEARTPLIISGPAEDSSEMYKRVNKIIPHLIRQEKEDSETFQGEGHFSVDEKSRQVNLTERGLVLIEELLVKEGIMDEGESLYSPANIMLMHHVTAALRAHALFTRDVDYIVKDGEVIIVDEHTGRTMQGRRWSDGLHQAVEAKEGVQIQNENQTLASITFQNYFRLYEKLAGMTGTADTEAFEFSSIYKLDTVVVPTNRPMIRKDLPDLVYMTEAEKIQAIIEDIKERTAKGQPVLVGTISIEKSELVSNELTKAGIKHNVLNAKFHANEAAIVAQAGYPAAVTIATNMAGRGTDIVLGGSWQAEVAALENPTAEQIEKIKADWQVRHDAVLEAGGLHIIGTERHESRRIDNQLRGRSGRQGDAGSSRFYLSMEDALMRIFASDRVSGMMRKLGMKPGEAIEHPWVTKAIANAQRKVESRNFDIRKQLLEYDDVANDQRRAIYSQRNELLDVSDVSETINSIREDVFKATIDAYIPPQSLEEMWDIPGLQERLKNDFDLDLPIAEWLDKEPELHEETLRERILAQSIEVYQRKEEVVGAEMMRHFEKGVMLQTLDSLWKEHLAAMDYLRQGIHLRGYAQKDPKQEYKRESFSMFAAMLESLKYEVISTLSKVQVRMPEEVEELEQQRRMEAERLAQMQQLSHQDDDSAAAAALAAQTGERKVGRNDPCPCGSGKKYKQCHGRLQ
Sequence of Sialic acid-binding Ig-like lectin 9 (Homo sapiens) (Q9Y336 whole entry): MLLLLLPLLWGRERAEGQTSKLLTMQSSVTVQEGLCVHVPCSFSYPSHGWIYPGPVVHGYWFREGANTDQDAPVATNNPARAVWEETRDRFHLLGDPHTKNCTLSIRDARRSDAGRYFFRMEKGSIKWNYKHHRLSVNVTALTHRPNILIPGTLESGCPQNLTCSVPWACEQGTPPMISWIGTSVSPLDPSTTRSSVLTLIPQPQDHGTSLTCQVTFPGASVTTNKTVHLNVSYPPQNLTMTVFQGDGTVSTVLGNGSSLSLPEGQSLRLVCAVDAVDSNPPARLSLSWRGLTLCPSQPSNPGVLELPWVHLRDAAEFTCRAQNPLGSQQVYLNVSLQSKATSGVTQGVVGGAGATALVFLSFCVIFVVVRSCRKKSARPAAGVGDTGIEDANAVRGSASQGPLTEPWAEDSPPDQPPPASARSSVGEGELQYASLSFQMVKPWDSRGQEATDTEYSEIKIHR

Compound	Percent Effect [1]	Percent Effect [2]	Percent Effect [3]	Percent Effect [4]	Percent Effect [5]	Percent Effect [6]	Percent Effect [7]	Percent Effect [8]	Percent Effect [9]	Percent Effect [10]
Cc1ccc(NC(=O)C2CSCN2C(=O)c2cc[nH]n2)c(C)c1 (stereo not given)	-2.87%	5.13%	9.07%	4.79%	-0.41%	0.768%	-8.73%	3.35%	20.5%	-1.03%
CCc1nccn1C1CCCN(C(=O)c2csc(NC(C)=O)n2)C1 (stereo not given)	-3.11%	15.6%	14.2%	-2.98%	0.205%	8.95%	-1.12%	4.9%	11.8%	-7.02%
CCCn1[nH]cc/c1=N\C(=O)CN1CCOC(Cn2cc(C)cn2)C1 (stereo not given)	-8.16%	5.33%	3.2%	3.61%	0.444%	5.85%	-3.75%	2.63%	7.69%	-5.89%
Cc1cnn(C(C)C2CC2)c1NC(=O)c1cnccn1 (stereo not given)	-5.04%	0%	0.592%	1.07%	0.35%	-1.03%	16.7%	1.6%	4.88%	2.37%
CN(Cc1cn2ccccc2c1C#N)C1CCCN(c2cccnn2)C1 (stereo not given)	-1.94%	-15.6%	10.5%	1.31%	-3.07%	13.7%	6.2%	13.7%	9.41%	-7.9%
O=C(c1cccnc1)N1CCn2nnc(COc3cccnc3)c2C1	-4.23%	1.3%	-1.59%	-6.13%	4.45%	14%	-1.63%	7.89%	7.69%	2.46%
Cc1cnn(CC2CCCN2C(=O)c2ccc(OC(C)C)nc2)c1 (stereo not given)	-0.574%	-2.56%	12.5%	0.657%	4.92%	-5.89%	-3.81%	-3.35%	1.21%	2.64%
Cc1cc(OCC(=O)NS(=O)(=O)c2c(C)noc2C)ccc1Cl	-0.396%	-5.13%	2.29%	4.79%	0%	1.28%	18.7%	-5.26%	-1.21%	0.575%
CNC(=O)C1CCC(NC(=O)N(C)Cc2c(C)noc2C)CC1 (stereo not given)	-5.49%	10.3%	-15.1%	11%	-3.28%	1.96%	2.07%	6.22%	18.1%	96.3%
COc1ccc(C)cc1C(C)NC(=O)NCCCn1cncn1 (stereo not given)	-2.2%	18.7%	1.49%	1.81%	1.33%	13.5%	4.64%	6.84%	20.5%	-10.3%
